Consider 52 compounds from ChEMBL document CHEMBL4513216, “Probing the Open Global Health Chemical Diversity Library for Multistage-Active Starting Points for Next-Generation Antimalarials” (ACS Infect Dis, 2020).

Screen size: about 68,000 compounds; about 2,700 (4%) showed an effect of 50% or more. The sample holds strong results, similar compounds and a random draw of the others, so the mix is not that of the screen.

In this experiment the test system is Plasmodium berghei. Kind of experiment: Screen against P. berghei liver stage (PbLuc), transformed with Luciferase, at 2uM. It is filed as functional, HepG2. Particulars: tested at 2 uM.
With `CN(Cc1cccnc1)C(=O)NC1CCN(Cc2ccccn2)CC1`, the INHIBITION worked out at -37.28%.
Then `Cc1ccc(OCC(C)NS(C)(=O)=O)cc1C` (configuration not stated), with 52.85%; and `Cc1cc(CCC2CN(Cc3ccccc3C(=O)O)CCO2)ncn1` (configuration not stated), with 0.3%; and `c1cnc(N2CCC(C3CCN(CCCn4cccn4)C3)CC2)nc1` (configuration not stated), with 19.04%.
With `CCOCCNC1(c2ccc(Cl)cc2)CCOCC1`, the INHIBITION worked out at 32.26%.
`Cc1cnc(N2CCc3cc(C(=O)O)c(N(C)C)nc3CC2)nc1`: the INHIBITION is recorded as -1.81%.
Next, `CNC(=O)COc1cccc(CNC(=O)c2c(C)noc2C(C)C)c1`: 74.35%; `CC(C)(C)C(=O)NCCC(=O)NS(=O)(=O)c1ccc2c(c1)OCCO2`: 73.37%.
Take `Cc1occc1C(=O)N1CCOCC2(CCN(C3CCOCC3)C2)C1` (configuration not stated): the INHIBITION is listed as 30.46%.
On to `CN(C)C(=O)CN1CCN(c2ncccn2)[C@@H]2CS(=O)(=O)C[C@@H]21`, for which the INHIBITION is reported as 58.69%.
With `COc1ccccc1Oc1ncccc1CNC(=O)[C@@H](N)CCO`, the INHIBITION is recorded as 10.91%.
Turning to `CCc1ccc(C(=O)Nc2ccc(CC3CC(=O)NC3=O)cc2)s1` (configuration not stated), the INHIBITION was -3.62%.
For the compound `Cc1csc2c(N3CCNC(C(=O)Nc4ccc(F)cc4)C3)ncnc12` (configuration not stated), the INHIBITION is -17.67%.
Turning to `Cc1ccc(Cl)cc1NC(=O)C1CSc2ncc(C)c(=O)n2C1` (configuration not stated), the INHIBITION is 61.06%.
Consider `CN(Cc1noc(C2CC2)n1)C1CCN(CCc2cccs2)C1` (configuration not stated), for which the INHIBITION is recorded as 30.88%.
As for `CN(C)C(=O)N1C[C@H]2CC[C@@H](C1)N(C(=O)c1c(Cl)cccc1Cl)C2`, the INHIBITION amounted to -42.12%.
Then `Cc1noc(C)c1S(=O)(=O)NC(=O)COc1ccc(C(C)C)cc1`, with 19.71%; and `C[C@H]1C[C@H]2CN(C(=O)CCc3ccccc3)CC[C@H]2O1`, with 65.32%; and `CC(c1ncc(-c2ccccc2)o1)N1CCN(C(=O)C(C)(C)C)CC1` (configuration not stated), with -18.71%.
For the compound `CCN(CC)C[C@H]1CN2CC[C@H]1C[C@@H]2CNC(=O)c1ccco1`, the INHIBITION is recorded as 31.07%.
As to `O=C([C@@H]1COC[C@H]2CN(C3CCCC3)C[C@H]21)N1CCC(F)CC1`, the INHIBITION is on record as 9.45%.
`NC(=O)CN1C(=O)CO[C@H]2CN(Cc3ccccc3)C[C@H]21`: the INHIBITION turned out to be 41.93%.
`CC(Cn1cc(Br)cn1)C(=O)Nc1ccc(Cl)cn1` (configuration not stated): the INHIBITION is reported as 29.12%.
Consider `CCN(CCc1nc2cc(C)ccc2[nH]1)C(=O)[C@@H](N)Cc1c[nH]cn1`, for which the INHIBITION was -2.23%.
On to `Cn1ncnc1CNC1CCc2cc(Cl)ccc21` (configuration not stated), for which the INHIBITION is given as 74.44%.
Next, `O=C(NCc1ccc(OCC2CC2)nc1)C1COc2ccccc2O1` (configuration not stated): 2.21%.
Regarding `Cc1nn(C)c(C)c1C(=O)N1CCN(C(=O)CC2CCCCC2)CC1`, the INHIBITION is given as 43.44%.
Regarding `COCC(=O)N1CCO[C@H]2[C@H](OC)CC[C@@H]21`, the INHIBITION turned out to be 7.86%.
Next, `c1cnc(NC[C@@H]2CCC[C@@H]3CN(Cc4csnn4)C[C@@H]32)nc1`: 55.7%; `CC(C)N(Cc1ccc(C#N)cc1)Cc1nnsc1Cl`: 22.34%; `Cc1cc(NCc2ccco2)nc2[nH]nc(N)c12`: -0.89%.
Take `COCc1cc(N2CCOC(c3ccc(Cl)c(Cl)c3)C2)ncn1` (configuration not stated): the INHIBITION was -16.62%.
Next, `CSc1nccc(N2CCC3(CCCN(CCc4ccccc4)C3)C2)n1` (configuration not stated): -31.44%; `Cc1ccc(C(=O)N2CC3(CCCCC3)c3cc(C(=O)O)ccc32)cn1`: -46.89%; `CC(C)CCOCCNC(=O)Nc1ccc(F)c(C(N)=O)c1`: -24.7%.
Turning to `COc1ccc2c(c1)CCN(Cc1cscn1)CC2`, the INHIBITION was 1.54%.
As for `O=C(NCCOCCO)c1cccnc1Oc1ccc(Cl)cc1`, the INHIBITION is listed as 21.75%.
With `Cc1ccc(CN2CCc3nnc(CN4CCCC4=O)n3CC2)o1`, the INHIBITION is on record as 47.97%.
In the case of `Cc1ccccc1C(CC(=O)NCc1n[nH]c(N)n1)c1ccccc1` (configuration not stated), the INHIBITION is reported as 28.1%.
Regarding `CC(C)N1CCC(N(C)c2ccnc(N(C)C)n2)CC1`, the INHIBITION was 69.67%.
Next, `Cc1noc(CCCNS(=O)(=O)N2CCCC2c2ccco2)n1` (configuration not stated): 41.52%; `C=c1occc1=C1NC(c2cccc(CN3CCOCC3)c2)=NO1`: 1.42%; `O=C(c1cscn1)N1C[C@@H]2C[C@@H](c3nnc(C4CC4)o3)O[C@@H]2C1`: -4.1%.
`O=C(NCc1cnc2n1CCN(CC1CC1)CC2)C1CCC1`: the INHIBITION was determined as 15.42%.
Next, `CCn1cc(S(=O)(=O)NC2CCCN(CCCc3ccccc3)C2)cn1` (configuration not stated): 7.21%.
In the case of `Cc1cnc(N2CCOC(C(=O)NCc3ccccc3)C2)s1` (configuration not stated), the INHIBITION was found to be 10.03%.
Consider `CCN1CC(C(=O)NCCCc2nc(C)c(C)s2)CC1=O` (configuration not stated), for which the INHIBITION came out at 72.05%.
Turning to `COCCC1(C(=O)O)CCCN(C(=O)c2cc(C)oc2C)C1` (configuration not stated), the INHIBITION was -11.55%.
Then `CN(Cc1ccc(Cl)s1)C(=O)c1ccccc1OCC(N)=O`, with 54.75%; and `O=c1cc(CN(CCO)C2CC2)nc2ccc(Cl)cn12`, with -28.15%; and `CC(c1nc(C(C)(C)C)no1)S(=O)(=O)CC(=O)N1CCCC1` (configuration not stated), with -3.22%.
Next, `CC(C)N1CCO[C@H]2CN(C(=O)Cc3cccs3)C[C@H]21`: 9.87%.
